Source: the supplement of paper PMC10849652
The full data set covers some 7,900 targets. This sample favours those with a hit. About 0.6% of all pairs of compound and target were hits. Unmarked numbers belong to inactive results.

Columns and labels:
Assay in all cases: log2 fold change, soluble protein after heating vs DMSO (PISA); higher = thermal stabilisation; K562 cells, 10 uM, 30 min; active = over 0.2 and 3.5 SD of the protein, either way, in both replicates (recomputed)
[1] = compound: CC[C@@H]1C(=O)N(C)c2cnc(Nc3ccc(C(=O)NC4CCN(C)CC4)cc3OC)nc2N1C1CCCC1
Procedure, shortened: (§1)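 Aliquots of K562 cells (2×10^6 cells/mL) treated with 10 μM compound for 30 min were heated for 3 min over 48°C-58°C. After pooling and extraction in PBS with 0.5% NP-40 at 4°C, soluble protein from a 21,000xg, 90 min spin was quantified by TMTpro 16plex LC-MS/MS with channel sums equalised. Thermal stability is expressed against control samples, from duplicates, as a log2 fold change.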

[2] = compound: CC[C@@H]1C(=O)N(C)c2cnc(Nc3ccc(C(=O)N[C@H]4CC[C@H](N5CCN(CC6CC6)CC5)CC4)cc3OC)nc2N1C(C)C [volasertib]
Procedure, shortened: as §1

[3] = compound: CC[C@H](C)N1C=C(C2=C(C=C(C=C21)C3=CN=C(C=C3)N4CCNCC4)C(=O)NCC5=C(C=C(NC5=O)C)C)C
Procedure, shortened: as §1

[4] = compound: CC[C@H](C)[C@@H](C(=O)N[C@@H]([C@@H](C)O)C(=O)N[C@@H](CC(C)C)C(=O)[C@]1(CO1)C)NC(=O)[C@H]([C@@H](C)CC)N(C)C(=O)C [epoxomicin]
Procedure, shortened: as §1

[5] = compound: CCn1c(C(=O)N(C2CC2)C2CC2)cc2c3c(ncn3C)c(Nc3cc(C)n(C)n3)nc21
Procedure, shortened: as §1

[6] = compound: CCn1cc(-c2ccnc3[nH]c(-c4cccc(CN(C)C)c4)cc23)c(-c2ccc(NC(=O)N(C)C)cc2)n1
Procedure, shortened: as §1

[7] = compound: CN(C)CC(=O)Nc1ccc2[nH]c(=O)c3ccccc3c2c1
Procedure, shortened: as §1

[8] = compound: CN(CCOC1=CC=C(C=C1)C[C@H]2C(=O)NC(=O)S2)C3=CC=CC=N3 (racemic) [rosiglitazone]
Procedure, shortened: as §1

[9] = compound: CN1C2=C(C3=C1C(=O)N(N=C3)CC4=CC(=CC=C4)N)SC(=C2)S(=O)C
Procedure, shortened: as §1

[10] = compound: CN1CCC(CNc2ccc3ncc(-c4cccc(OC(F)(F)F)c4)n3n2)CC1
Procedure, shortened: as §1

UniProt P26641, sequence (P26641 whole entry, looked up): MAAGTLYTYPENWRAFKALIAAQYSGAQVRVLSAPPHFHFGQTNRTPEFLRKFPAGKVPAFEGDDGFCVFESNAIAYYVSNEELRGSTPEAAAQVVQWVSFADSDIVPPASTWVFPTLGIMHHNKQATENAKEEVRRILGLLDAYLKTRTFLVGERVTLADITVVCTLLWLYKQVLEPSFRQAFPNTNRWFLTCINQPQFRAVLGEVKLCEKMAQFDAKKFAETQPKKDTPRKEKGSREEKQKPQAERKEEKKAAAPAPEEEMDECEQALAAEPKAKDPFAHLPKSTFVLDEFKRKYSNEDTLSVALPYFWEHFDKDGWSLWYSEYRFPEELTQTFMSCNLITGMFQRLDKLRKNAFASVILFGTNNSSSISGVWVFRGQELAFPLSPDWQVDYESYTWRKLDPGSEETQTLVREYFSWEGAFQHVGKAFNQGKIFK
UniProt Q5W0V3, sequence (Q5W0V3 whole entry, looked up): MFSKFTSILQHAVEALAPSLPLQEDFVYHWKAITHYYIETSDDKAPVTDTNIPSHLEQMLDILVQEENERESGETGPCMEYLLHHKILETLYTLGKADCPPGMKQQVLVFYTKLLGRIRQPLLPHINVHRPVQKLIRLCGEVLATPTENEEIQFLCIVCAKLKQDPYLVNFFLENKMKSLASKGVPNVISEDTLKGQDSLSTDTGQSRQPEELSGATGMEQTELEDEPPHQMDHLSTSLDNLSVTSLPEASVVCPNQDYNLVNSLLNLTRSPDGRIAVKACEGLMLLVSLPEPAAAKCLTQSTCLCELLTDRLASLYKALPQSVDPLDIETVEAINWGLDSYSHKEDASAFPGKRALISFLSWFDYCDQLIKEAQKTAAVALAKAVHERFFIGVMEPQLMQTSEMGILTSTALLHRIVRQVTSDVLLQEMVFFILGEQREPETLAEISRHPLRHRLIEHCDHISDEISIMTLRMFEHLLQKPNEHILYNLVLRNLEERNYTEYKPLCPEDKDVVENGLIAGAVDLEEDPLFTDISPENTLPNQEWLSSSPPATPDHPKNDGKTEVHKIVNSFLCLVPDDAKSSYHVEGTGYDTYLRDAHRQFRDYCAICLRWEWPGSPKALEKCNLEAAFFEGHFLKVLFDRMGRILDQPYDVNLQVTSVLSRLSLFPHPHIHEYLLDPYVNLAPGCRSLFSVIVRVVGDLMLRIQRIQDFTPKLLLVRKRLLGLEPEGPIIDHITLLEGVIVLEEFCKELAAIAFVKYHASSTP
UniProt Q8N3D4, sequence (Q8N3D4 whole entry, looked up): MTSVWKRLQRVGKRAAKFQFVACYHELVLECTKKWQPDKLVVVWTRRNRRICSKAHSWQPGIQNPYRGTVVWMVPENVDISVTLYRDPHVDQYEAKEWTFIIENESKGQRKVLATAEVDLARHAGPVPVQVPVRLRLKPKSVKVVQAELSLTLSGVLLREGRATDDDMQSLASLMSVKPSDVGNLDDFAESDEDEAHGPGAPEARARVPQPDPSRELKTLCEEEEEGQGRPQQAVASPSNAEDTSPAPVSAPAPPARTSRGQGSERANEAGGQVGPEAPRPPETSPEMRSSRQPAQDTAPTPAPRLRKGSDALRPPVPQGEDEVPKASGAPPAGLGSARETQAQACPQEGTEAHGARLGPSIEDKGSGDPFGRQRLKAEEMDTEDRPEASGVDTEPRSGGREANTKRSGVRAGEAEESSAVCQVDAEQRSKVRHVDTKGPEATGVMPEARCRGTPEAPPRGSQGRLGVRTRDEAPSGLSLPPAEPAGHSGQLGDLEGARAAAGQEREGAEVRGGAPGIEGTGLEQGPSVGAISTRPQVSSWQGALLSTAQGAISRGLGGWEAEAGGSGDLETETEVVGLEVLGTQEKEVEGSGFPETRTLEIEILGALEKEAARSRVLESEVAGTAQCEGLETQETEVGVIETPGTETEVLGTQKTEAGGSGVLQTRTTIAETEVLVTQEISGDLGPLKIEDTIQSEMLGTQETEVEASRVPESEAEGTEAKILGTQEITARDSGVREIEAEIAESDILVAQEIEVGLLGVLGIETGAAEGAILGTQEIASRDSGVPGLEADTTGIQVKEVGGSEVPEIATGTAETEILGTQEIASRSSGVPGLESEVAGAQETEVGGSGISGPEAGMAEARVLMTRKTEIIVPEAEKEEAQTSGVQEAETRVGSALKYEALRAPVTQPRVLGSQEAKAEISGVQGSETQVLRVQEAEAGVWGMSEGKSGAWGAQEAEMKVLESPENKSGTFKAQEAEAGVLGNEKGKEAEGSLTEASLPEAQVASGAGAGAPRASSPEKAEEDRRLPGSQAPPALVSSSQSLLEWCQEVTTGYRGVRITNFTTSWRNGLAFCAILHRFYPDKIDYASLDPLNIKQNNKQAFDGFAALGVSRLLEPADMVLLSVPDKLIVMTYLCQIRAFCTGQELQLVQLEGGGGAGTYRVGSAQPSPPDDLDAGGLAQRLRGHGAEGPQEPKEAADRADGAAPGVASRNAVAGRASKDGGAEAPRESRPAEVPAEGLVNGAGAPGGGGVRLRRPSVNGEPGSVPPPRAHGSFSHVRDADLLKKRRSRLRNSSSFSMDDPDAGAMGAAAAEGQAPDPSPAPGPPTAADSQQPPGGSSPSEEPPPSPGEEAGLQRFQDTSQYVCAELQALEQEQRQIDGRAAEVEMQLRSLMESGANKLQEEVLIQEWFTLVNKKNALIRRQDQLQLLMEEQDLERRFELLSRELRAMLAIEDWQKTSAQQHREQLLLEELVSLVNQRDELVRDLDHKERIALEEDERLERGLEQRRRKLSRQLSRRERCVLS
UniProt Q96GE9, sequence (Q96GE9 whole entry, looked up): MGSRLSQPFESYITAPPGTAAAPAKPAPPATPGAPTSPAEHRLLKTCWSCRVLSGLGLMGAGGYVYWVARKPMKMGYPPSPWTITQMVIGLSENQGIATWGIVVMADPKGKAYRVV
UniProt Q8TAG9, sequence (Q8TAG9 whole entry, looked up): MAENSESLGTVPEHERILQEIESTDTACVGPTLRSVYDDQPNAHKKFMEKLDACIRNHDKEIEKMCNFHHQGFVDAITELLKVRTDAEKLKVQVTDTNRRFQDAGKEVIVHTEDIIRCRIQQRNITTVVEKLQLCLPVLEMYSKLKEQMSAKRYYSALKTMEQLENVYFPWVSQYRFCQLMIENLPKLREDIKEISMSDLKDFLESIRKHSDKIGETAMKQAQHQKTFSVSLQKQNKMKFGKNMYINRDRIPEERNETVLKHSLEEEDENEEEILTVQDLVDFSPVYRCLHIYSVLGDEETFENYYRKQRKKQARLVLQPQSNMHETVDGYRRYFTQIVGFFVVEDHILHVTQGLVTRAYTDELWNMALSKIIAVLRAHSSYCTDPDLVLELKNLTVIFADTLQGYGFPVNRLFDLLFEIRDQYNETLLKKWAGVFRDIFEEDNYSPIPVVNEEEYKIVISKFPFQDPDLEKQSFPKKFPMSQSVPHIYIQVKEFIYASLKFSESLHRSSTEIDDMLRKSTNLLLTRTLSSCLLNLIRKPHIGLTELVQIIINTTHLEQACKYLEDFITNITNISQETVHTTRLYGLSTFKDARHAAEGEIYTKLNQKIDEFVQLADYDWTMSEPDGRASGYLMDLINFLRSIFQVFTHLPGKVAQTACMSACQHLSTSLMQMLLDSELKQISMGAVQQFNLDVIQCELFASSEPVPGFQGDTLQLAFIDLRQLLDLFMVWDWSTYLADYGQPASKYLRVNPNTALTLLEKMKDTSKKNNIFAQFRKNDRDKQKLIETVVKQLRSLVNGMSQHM
UniProt O75477, sequence (O75477 whole entry, looked up): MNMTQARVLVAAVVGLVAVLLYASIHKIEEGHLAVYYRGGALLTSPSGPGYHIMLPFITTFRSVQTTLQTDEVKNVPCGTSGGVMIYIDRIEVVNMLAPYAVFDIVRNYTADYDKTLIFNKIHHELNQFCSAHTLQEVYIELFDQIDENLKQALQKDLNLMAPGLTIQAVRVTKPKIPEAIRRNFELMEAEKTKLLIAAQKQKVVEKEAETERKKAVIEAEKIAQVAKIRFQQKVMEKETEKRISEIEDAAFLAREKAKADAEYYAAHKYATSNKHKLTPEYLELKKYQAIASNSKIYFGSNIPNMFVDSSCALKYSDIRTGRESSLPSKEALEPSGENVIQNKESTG
UniProt O00148, sequence (O00148 whole entry, looked up): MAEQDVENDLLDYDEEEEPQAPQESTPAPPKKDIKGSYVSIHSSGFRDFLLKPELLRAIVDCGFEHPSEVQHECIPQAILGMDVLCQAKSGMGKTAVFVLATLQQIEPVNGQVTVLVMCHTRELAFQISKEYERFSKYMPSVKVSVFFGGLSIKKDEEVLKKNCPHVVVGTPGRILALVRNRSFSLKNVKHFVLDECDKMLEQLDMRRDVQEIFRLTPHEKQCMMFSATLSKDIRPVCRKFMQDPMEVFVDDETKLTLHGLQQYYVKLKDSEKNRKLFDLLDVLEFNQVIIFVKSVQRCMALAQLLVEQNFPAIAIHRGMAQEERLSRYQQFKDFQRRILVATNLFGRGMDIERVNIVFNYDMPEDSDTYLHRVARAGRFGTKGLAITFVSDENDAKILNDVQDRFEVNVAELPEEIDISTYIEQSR
UniProt Q8NBA8, sequence (Q8NBA8 whole entry, looked up): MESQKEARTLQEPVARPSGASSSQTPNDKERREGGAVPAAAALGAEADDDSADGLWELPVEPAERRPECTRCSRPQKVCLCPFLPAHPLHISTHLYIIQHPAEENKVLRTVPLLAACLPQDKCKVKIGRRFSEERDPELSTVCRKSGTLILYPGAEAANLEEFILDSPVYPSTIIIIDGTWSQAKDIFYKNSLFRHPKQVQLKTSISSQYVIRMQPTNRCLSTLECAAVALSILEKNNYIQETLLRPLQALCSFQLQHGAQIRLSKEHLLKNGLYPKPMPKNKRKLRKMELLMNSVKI
UniProt O75822, sequence (O75822 whole entry, looked up): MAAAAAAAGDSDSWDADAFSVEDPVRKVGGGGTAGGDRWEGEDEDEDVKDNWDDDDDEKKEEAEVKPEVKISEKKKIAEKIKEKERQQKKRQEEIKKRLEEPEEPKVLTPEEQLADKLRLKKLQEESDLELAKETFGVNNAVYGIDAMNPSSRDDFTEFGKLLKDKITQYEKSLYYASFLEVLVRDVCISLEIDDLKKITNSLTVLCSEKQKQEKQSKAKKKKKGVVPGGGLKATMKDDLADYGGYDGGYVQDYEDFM

| Target | log2 fold change [1] | log2 fold change [2] | log2 fold change [3] | log2 fold change [4] | log2 fold change [5] | log2 fold change [6] | log2 fold change [7] | log2 fold change [8] | log2 fold change [9] | log2 fold change [10] |
| --- | --- | --- | --- | --- | --- | --- | --- | --- | --- | --- |
| EIF2S3 (UniProt P41091) | 0.076 | 0.073 | 0.026 | -0.144 | 0.009 | 0.055 | -0.034 | -0.02 | 0.068 | 0.049 |
| DBN1 isoform 3 (UniProt Q16643) | 0.026 | -0.189 | 0.089 | -0.014 | 0.017 | 0.087 | -0.047 | -0.021 | 0.05 | -0.011 |
| DMAC1 (UniProt Q96GE9) | 0.269 | 0.016 | -0.038 | -0.084 | 0.057 | -0.041 | 0.001 | -0.025 | -0.007 | 0.015 |
| DDX39A (UniProt O00148) | 0.037 | -0.104 | 0.034 | -0.096 | -0.037 | -0.123 | -0.002 | 0.018 | 0.038 | -0.016 |
| DHFR (UniProt P00374) | 0.002 | -0.11 | 0.088 | -0.013 | -0.101 | -0.077 | 0.091 | 0.046 | 0.113 | 1.64 (active) |
| DCAF13 (UniProt Q9NV06) | 0.134 | 0.26 | 0.03 | -0.24 | 0.038 | 0.132 | -0.166 | -0.112 | 0.195 | 0.136 |
| DAG1 (UniProt Q14118) | 0.149 | 0.048 | -0.008 | 0.023 | -0.039 | -0.044 | 0.012 | -0.007 | -0.075 | 0.243 (active) |
| FAM160B1 (UniProt Q5W0V3) | -0.007 | -0.043 | 0.07 | 0 | 0.027 | -0.057 | -0.052 | 0.009 | -0.056 | -0.254 |
| EIF3J (UniProt O75822) | -0.061 | 0.005 | 0.011 | 0.055 | 0 | 0.001 | -0.008 | 0.019 | -0.061 | 0.226 |
| DHRS7B (UniProt Q6IAN0) | -0.079 | -0.147 | -0.043 | -0.106 | 0.004 | 0.059 | -0.002 | 0.021 | -0.122 | 0.538 (active) |
| EMD (UniProt P50402) | -0.127 | -0.273 (active) | 0 | -0.065 | -0.004 | 0 | -0.018 | -0.054 | 0.003 | -0.078 |
| DPYSL2 (UniProt Q16555) | 0.055 | -0.037 | 0.014 | 0.129 | -0.071 | -0.073 | 0.11 | 0.039 | -0.058 | -0.067 |
| EHBP1L1 (UniProt Q8N3D4) | -0.035 | -0.307 (active) | 0.091 | 0.072 | 0.012 | -0.055 | 0.029 | 0.094 | 0.077 | 0.101 |
| DTWD2 (UniProt Q8NBA8) | -0.047 | -0.048 | 0.057 | -0.015 | 0.057 | -0.018 | -0.106 | 0.005 | -0.066 | 0.035 |
| DDOST (UniProt P39656) | 0.006 | -0.102 | -0.014 | -0.014 | 0.015 | 0.052 | -0.031 | -0.007 | 0.019 | 0.089 |
| ELOVL5 isoform 2 (UniProt Q9NYP7) | -0.227 | -0.164 | 0.026 | -0.034 | 0.049 | -0.206 | 0.021 | 0.122 | -0.044 | -0.691 (active) |
| ERLIN1 (UniProt O75477) | -0.01 | -0.025 | 0.07 | 0.018 | 0.01 | 0.057 | 0.003 | 0.016 | 0.095 | 0.116 |
| DYRK1A isoform 2 (UniProt Q13627) | 0.015 | -0.005 | 0.104 | 0.048 | -0.012 | -0.05 | 0.014 | 0.036 | -0.024 | -0.086 |
| DBR1 (UniProt Q9UK59) | 0.037 | 0 | 0.008 | -0.018 | -0.017 | 0.015 | -0.019 | -0.002 | -0.034 | 0.015 |
| EED, A0A5F9ZI63 | -0.052 | -0.055 | -0.159 | -0.032 | -0.001 | 0.068 | -0.099 | 0.054 | 0.045 | 0.209 |
| CTSB (UniProt P07858) | -1.16 (active) | -1.72 (active) | -0.009 | -0.011 | 0.017 | -0.047 | 0.021 | -0.007 | -0.07 | -0.936 (active) |
| CUX1 isoform 2 (UniProt Q13948) | -0.055 | -0.188 | 0 | -0.002 | -0.112 | 0.043 | 0.317 | 0.033 | 0.016 | 0.055 |
| EEF1G isoform 2 (UniProt P26641) | -0.164 | -0.364 (active) | 0.075 | 0.008 | -0.012 | -0.005 | 0.022 | 0.005 | 0.011 | 0.016 |
| EXOC1 (UniProt Q9NV70) | -0.219 | -0.44 | 0.077 | -0.012 | -0.081 | 0.023 | 0.084 | 0.115 | 0.1 | -0.319 |
| EFCAB14 (UniProt O75071) | -0.033 | -0.089 | -0.078 | 0.068 | 0.045 | 0.06 | -0.018 | -0.009 | 0.028 | -0.178 |
| EXOC6 (UniProt Q8TAG9) | -0.224 | -0.443 (active) | 0.102 | -0.06 | -0.051 | 0.014 | 0.033 | 0.009 | 0.06 | -0.23 |
| CTU1 (UniProt Q7Z7A3) | -0.052 | -0.117 | 0.026 | 0.045 | -0.017 | -0.057 | 0.065 | 0.055 | -0.098 | -0.233 (active) |
| CTSH (UniProt P09668) | -0.087 | -0.06 | 0.008 | -0.022 | 0.03 | 0.057 | 0.001 | 0.004 | -0.008 | -0.295 (active) |
| DIAPH1 (UniProt O60610) | 0.012 | -0.211 | 0.09 | -0.004 | -0.061 | 0.055 | 0.053 | 0.047 | 0.168 | -0.012 |
| DYNC1I2 isoform 5 (UniProt Q13409) | 0.004 | 0.005 | 0.004 | 0.026 | 0.011 | -0.003 | 0.002 | -0.024 | -0.041 | -0.035 |
